Records with an inconclusive call do not appear. Active and inactive are the calls of the source. The call rests on the fitted dose curve; in most records, active means well fitted cell-killing curve with a large enough effect; inconclusive means small, poorly fitted or top-dose-only effect, or effect the other way; inactive means no such curve, though single readings can be large or run the other way.

The nature of assay [1]: Quantitative High-Throughput drug screen in 47 multiple myeloma cell lines against the NCATS MIPE library collection: XG6_PLB cell viability assay (AID 1919865). Further: nearly all actives have a fitted effect of over 40% in size. The method in brief: (§1)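 qHTS format: cells plated (500/well), pin-dosed with MIPE 4.0 compounds, kept 48 h at 37 °C. Readout was CellTiter-Glo luminescence, median RLU.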
A short description of assay [2]: Quantitative High-Throughput drug screen in 47 multiple myeloma cell lines against the NCATS MIPE library collection: XG1_PLB cell viability assay (AID 1919866). Further: nearly all actives have a fitted effect of over 35% in size. The method in brief:
as §1

Assay [3] in a line: Quantitative High-Throughput drug screen in 47 multiple myeloma cell lines against the NCATS MIPE library collection: PCM6_Riken cell viability assay (AID 1919870). Further: nearly all actives have a fitted effect of over 30% in size. The method in brief:
as §1

Assay [4] can be described thus: Quantitative High-Throughput drug screen in 47 multiple myeloma cell lines against the NCATS MIPE library collection: OPM2_DSMZ cell viability assay (AID 1919872). Further: nearly all actives have a fitted effect of over 30% in size. Put shortly: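 CellTiter-Glo ATP luminescence gave viability after 48 h compound treatment at 37C of 500 multiple myeloma cells per well. Normalisation used DMSO-only wells as 100% and media-only wells as 0% viability; primary qHTS of approved and investigational drugs.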

Assay [5] can be described thus: Quantitative High-Throughput drug screen in 47 multiple myeloma cell lines against the NCATS MIPE library collection: UTMC2_PLB cell viability assay (AID 1919868). Further: nearly all actives have a fitted effect of over 55% in size. To be noted: CellTiter-Glo ATP luminescence, 48 h; viability (% of DMSO control): at 45.8 µM (top of the series). Put shortly:
as §1
Background: ATP-based viability assays read luminescence as a measure of living cells.

Assay [6] in a line: Quantitative High-Throughput drug screen in 47 multiple myeloma cell lines against the NCATS MIPE library collection: RPMI8226_ATCC cell viability assay (AID 1919871). Further: nearly all actives have a fitted effect of over 30% in size. Put shortly:
as §1

Assay [7] in a line: Quantitative High-Throughput drug screen in 47 multiple myeloma cell lines against the NCATS MIPE library collection: VP6_DJ cell viability assay (AID 1919867). Further: nearly all actives have a fitted effect of over 40% in size. Put shortly:
as §1

The nature of assay [8]: Quantitative High-Throughput drug screen in 47 multiple myeloma cell lines against the NCATS MIPE library collection: PE2_PLB cell viability assay (AID 1919869). Further: nearly all actives have a fitted effect of over 35% in size. Put shortly:
as §1
Potency means the concentration at half of the fitted maximal effect.

Regarding `COc1cc(F)c(C(C)C)cc1-c1ccc(C(F)(F)F)cc1CN1C(=O)O[C@H](c2cc(C(F)(F)F)cc(C(F)(F)F)c2)[C@@H]1C`, the Potency was 20.9 µM (active) in assay [1], 26.4 µM (active) in assay [2] and 23.5 µM (active) in assay [3]. For the same molecule, the Potency result in assay [4] is “inactive”.

Regarding `CS(=O)(=O)c1ccc(C2=C(c3ccccc3)C(=O)OC2)cc1`, the Potency entry in assay [1], in assay [5], in assay [6] and in assay [4] was “inactive” each time.

As to `C[C@]12CC[C@@H]3c4ccc(O)cc4CC[C@H]3[C@H]1[C@@H](O)[C@@H](O)[C@H]2O`, the Potency in assay [2] was 14.8 µM (active). Moreover, the Potency result in assay [7], in assay [8] and in assay [4] was “inactive” each time.

Take `N#CC(c1ccnc(NCCc2cccnc2)n1)c1nc2ccccc2s1` (stereo not given): the Potency is 5.9 µM (active) in assay [1]; 10.5 µM (active) in assay [2]; 16.6 µM (active) in assay [5]; 5.9 µM (active) in assay [3]; 26.4 µM (active) in assay [4].

Regarding `COC(=O)N1CCN(Cc2cccc(NC(=O)Nc3ccc(C)nc3)c2F)CC1`, the Potency result in assay [1] and in assay [4] was “inactive” in each case.

Turning to `O=C(O)C1=CO[C@@H](O[C@@H]2O[C@H](CO)[C@H](O)[C@H](O)[C@H]2O)[C@@H]2C(CO)=CC[C@H]12`, the Potency entry in assay [1], in assay [2], in assay [8] and in assay [4] was “inactive” each time. Moreover, the Potency in assay [6] was 4.18 µM (active).

`CO[C@H]1/C=C\O[C@@]2(C)Oc3c(C)c(O)c4c(O)c(c5c(nc6cc(C)ccn65)c4c3C2=O)NC(=O)C(C)=CC=C[C@H](C)[C@H](O)[C@@H](C)[C@@H](O)[C@@H](C)[C@H](OC(C)=O)[C@H]1C`: the Potency entry in assay [1] and in assay [4] was “inactive” each time. The Potency in assay [6] is 20.9 µM (active).

Turning to `CC(C)(CO)[C@@H](O)C(=O)NCCC(=O)O`, the Potency in assay [1] was 20.9 µM (active); in assay [3] it was 16.6 µM (active). In addition, the Potency entry in assay [2], in assay [8], in assay [6] and in assay [4] was “inactive” each time.

As for `CCCCC[C@H](O)C=C[C@H]1[C@H](O)CC(=O)[C@H]1CCCCCCC(=O)O`, the Potency result in assay [1], in assay [2], in assay [3] and in assay [4] was “inactive” throughout. Besides, the Potency in assay [6] was 0.105 µM (active).

As for `O=C(NCCCCN1CCOCC1)c1cc2ccccc2o1`, the Potency entry in assay [1], in assay [3] and in assay [6] was “inactive” throughout.

`COc1ccc(Cn2ccc3ccc(C(=O)NO)cc32)cc1`: the figures for the Potency in assay [1] and in assay [7] were 14.8 µM (active) and 9.35 µM (active), respectively. In assay [6], the Potency entry is “inactive”.

Take `CC(C)N(CCCNC(=O)Nc1ccc(C(C)(C)C)cc1)C[C@H]1O[C@@H](n2cc(Br)c3c(N)ncnc32)[C@H](O)[C@H]1O`: the Potency is 20.9 µM (active) in assay [1], 23.5 µM (active) in assay [2], 23.5 µM (active) in assay [3] and 23.5 µM (active) in assay [4].

For `c1cc(OCCN2CCCCC2)cc(-c2n[nH]c3ccc(-c4ncn[nH]4)cc23)c1`, the values for the Potency in assay [1], in assay [7] and in assay [8] were 5.26 µM (active), 11.8 µM (active) and 10.5 µM (active), respectively.

Regarding `C[C@H]1O[C@@H](n2cc(F)c(=O)[nH]c2=O)[C@H](O)[C@H]1O`, the results for the Potency in assay [2], in assay [7] and in assay [3] were 8.33 µM (active), 0.59 µM (active) and 8.33 µM (active), respectively. Also, in assay [4], the Potency result is “inactive”.

Take `CN(C)S(=O)(=O)c1ccc2c(c1)C(=Cc1cc3c([nH]1)CCCC3)C(=O)N2`: the Potency is 2.64 µM (active) in assay [7], 3.32 µM (active) in assay [5] and 7.43 µM (active) in assay [6].

For `CCC[C@H](N[C@@H](C)C(=O)N1[C@@H]2CCCC[C@H]2C[C@H]1C(=O)O)C(=O)OCC`, the Potency in assay [5] is 1.32 µM (active); in assay [6], 9.35 µM (active).

Consider `Cc1ccccc1C(C(=O)NC1CCCCC1)N(C(=O)CNc1ccc(C#N)cc1)c1cccc(F)c1` (stereo not given), for which the Potency result in assay [7], in assay [8] and in assay [4] was “inactive” each time. The Potency in assay [6] is 23.5 µM (active).

For the molecule `OC[C@H]1O[C@@H](Oc2ccc(O)cc2)[C@H](O)[C@@H](O)[C@H]1O`, the Potency in assay [7] was 7.43 µM (active); in assay [5], 9.35 µM (active). Besides, the Potency result in assay [3], in assay [6] and in assay [4] was “inactive” each time.

Regarding `C[C@@H]1CC=CC=CC=CC=C[C@@H](O[C@@H]2O[C@H](C)[C@@H](O)[C@H](N)[C@H]2O)C[C@@H]2O[C@](O)(C[C@@H](O)C[C@@H]3O[C@@H]3C=CC(=O)O1)C[C@H](O)[C@@H]2C(=O)O`, the Potency in assay [2] was 4.69 µM (active); in assay [8] it was 9.35 µM (active); in assay [3] it was 16.6 µM (active).

With `COC(=O)[C@H](c1ccccc1Cl)N1CCc2sccc2C1`, the Potency entry in assay [2], in assay [5], in assay [8], in assay [3] and in assay [4] was “inactive” each time.

Regarding `COc1cc([C@@H]2c3cc4c(cc3[C@@H](O[C@@H]3O[C@@H]5CO[C@@H](C)O[C@@H]5[C@H](O)[C@@H]3O)[C@H]3COC(=O)[C@H]23)OCO4)cc(OC)c1O`, the Potency in assay [5] was 0.418 µM (active); in assay [8], 1.18 µM (active).

Take `Oc1ccc(C=Cc2cc(O)cc(O)c2)cc1`: the Potency result in assay [3] and in assay [4] was “inactive” throughout. Besides, in assay [6], the Potency was 18.7 µM (active).

Turning to `CCOC(=O)N1c2ccc(C(F)(F)F)cc2[C@@H](N(Cc2cc(C(F)(F)F)cc(C(F)(F)F)c2)C(=O)OC)C[C@H]1CC`, the Potency entry in assay [3] is “inactive”. Moreover, the Potency in assay [6] and in assay [4] was 9.35 µM (active) throughout.

These data come from PubChem BioAssay (NCATS).
